Over roughly 8,300 sequences, “log2 fold change of degron read counts, EGFP-low vs EGFP+ sorted cells (limma voom), compound-induced degradation” has its median near -1.1; the highest 2% begin near 3.2. This is one part of a sample in which the highest values are shown more often than they occur.
T1: CRBN, Q96SW2
T1 chain: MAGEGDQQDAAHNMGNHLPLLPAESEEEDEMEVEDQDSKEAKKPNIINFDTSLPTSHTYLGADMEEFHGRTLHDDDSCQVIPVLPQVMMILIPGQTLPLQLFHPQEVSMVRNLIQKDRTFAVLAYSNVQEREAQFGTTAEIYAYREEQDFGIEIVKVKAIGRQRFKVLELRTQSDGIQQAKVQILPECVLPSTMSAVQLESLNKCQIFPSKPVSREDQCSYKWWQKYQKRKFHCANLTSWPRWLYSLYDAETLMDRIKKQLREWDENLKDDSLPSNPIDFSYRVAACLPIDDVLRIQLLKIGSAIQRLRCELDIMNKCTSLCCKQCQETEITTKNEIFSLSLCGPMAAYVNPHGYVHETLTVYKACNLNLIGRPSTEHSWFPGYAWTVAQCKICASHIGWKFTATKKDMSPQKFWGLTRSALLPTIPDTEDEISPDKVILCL


Target: T1, CRBN, Q96SW2
Test: log2 fold change of degron read counts, EGFP-low vs EGFP+ sorted cells (limma voom), compound-induced degradation; higher = more compound-induced degradation of the degron-EGFP fusion; degrons are variants of IKZF1/3 zinc finger 2; compound dose not given here
Conditions: Jurkat, 18 h
[1] = compound: compound 19 (5-tert-butyl-thalidomide)
[2] = compound: compound 22 (5-morpholino-thalidomide)
[3] = compound: compound 33 (diphenyl IMiD analogue)
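Note: pooled lentiviral library of zinc finger degron-EGFP fusions in mCherry-positive Jurkat cells, FACS-sorted after compound exposure, with degron abundance counted by next-generation sequencing.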

Sequence	log2 fold change of degron read counts [1]	log2 fold change of degron read counts [2]	log2 fold change of degron read counts [3]	log2 fold change of degron read counts (compound: thalidomide)
FACNQCGHQFTQKGNLLRHIKL [46F_47A_49N_50Q_52G_53H_54Q_55F_67L_, Q9UKT9]	-2.48	-3.06	-3.27	-2.92
FRCNVCGAQFTQKGNLLRHIKL [46F_47R_49N_50V_52G_53A_54Q_55F_67L_, Q9UKT9]	-1.54	-1.19	-0.656	-0.561
FNCPICGHYFTQKGNLLRHIKL [46F_47N_49P_50I_52G_53H_54Y_55F_67L_, Q9UKT9]	-1.6	-1.7	-1.47	-1.44
FFCSVCGHKFTQKGNLLRHIKL [46F_47F_49S_50V_52G_53H_54K_55F_67L_, Q9UKT9]	-1.05	-2.36	-2.5	-2.6
FCCSVCGHVFTQKGNLLRHIKL [46F_47C_49S_50V_52G_53H_54V_55F_67L_, Q9UKT9]	-1.81	-2.39	-2.47	-2.11
FGCPICGASFTQKGNLLRHIKL [46F_47G_49P_50I_52G_53A_54S_55F_67L_, Q9UKT9]	3.27	2.28	2.49	1.31
FHCPICGASFTQKGNLLRHIKL [46F_47H_49P_50I_52G_53A_54S_55F_67L_, Q9UKT9]	2.77	2.54	2.08	0.926
FFCNICGASFTQKGNLLRHIKL [46F_47F_49N_50I_52G_53A_54S_55F_67L_, Q9UKT9]	2.16	2.55	1.2	-0.157
FFCPICGASFTQKGNLLRHIKL [46F_47F_49P_50I_52G_53A_54S_55F_67L_, Q9UKT9]	3.26	3.18	2.18	1.74
FTCPICGASFTQKGNLLRHIKL [46F_47T_49P_50I_52G_53A_54S_55F_67L_, Q9UKT9]	2.17	3.02	2.88	3.23
FICDICGARFTQKGNLLRHIKL [46F_47I_49D_50I_52G_53A_54R_55F_67L_, Q9UKT9]	-0.557	1.75	0.63	1.41
FGCNVCGAWFTQKGNLLRHIKL [46F_47G_49N_50V_52G_53A_54W_55F_67L_, Q9UKT9]	-1.56	-2	-0.753	-1.74
FFCDICGAYFTQKGNLLRHIKL [46F_47F_49D_50I_52G_53A_54Y_55F_67L_, Q9UKT9]	2.55	1.36	-0.119	-1.9
FWCPICGAGFTQKGNLLRHIKL [46F_47W_49P_50I_52G_53A_54G_55F_67L_, Q9UKT9]	3.3	2.73	1.87	0.518
FQCPICGAGFTQKGNLLRHIKL [46F_47Q_49P_50I_52G_53A_54G_55F_67L_, Q9UKT9]	2.39	2.05	1.77	3.69
FYCPICGAGFTQKGNLLRHIKL [46F_47Y_49P_50I_52G_53A_54G_55F_67L_, Q9UKT9]	2.99	2.02	2.1	-0.123
FLCPICGAGFTQKGNLLRHIKL [46F_47L_49P_50I_52G_53A_54G_55F_67L_, Q9UKT9]	1.86	0.187	1.6	1.01
FRCPICGAGFTQKGNLLRHIKL [46F_47R_49P_50I_52G_53A_54G_55F_67L_, Q9UKT9]	2.23	1.8	2.28	1.55
FTCPICGAGFTQKGNLLRHIKL [46F_47T_49P_50I_52G_53A_54G_55F_67L_, Q9UKT9]	1.55	2.19	2.35	2.4
FKCPICGAGFTQKGNLLRHIKL [46F_47K_49P_50I_52G_53A_54G_55F_67L_, Q9UKT9]	2.08	-0.359	-0.702	0.6
FACPICGAGFTQKGNLLRHIKL [46F_47A_49P_50I_52G_53A_54G_55F_67L_, Q9UKT9]	3.61	1.67	0.663	0.803
FSCPICGAGFTQKGNLLRHIKL [46F_47S_49P_50I_52G_53A_54G_55F_67L_, Q9UKT9]	2.83	1.27	1.76	0.755
FVCPICGAGFTQKGNLLRHIKL [46F_47V_49P_50I_52G_53A_54G_55F_67L_, Q9UKT9]	1.09	3.08	2.04	2.98
FDCPICGAGFTQKGNLLRHIKL [46F_47D_49P_50I_52G_53A_54G_55F_67L_, Q9UKT9]	2.33	-0.146	0.564	1.11
FGCPICGAGFTQKGNLLRHIKL [46F_47G_49P_50I_52G_53A_54G_55F_67L_, Q9UKT9]	3.28	1.32	2.32	0.446
FECDQCGAYFTQKGNLLRHIKL [46F_47E_49D_50Q_52G_53A_54Y_55F_67L_, Q9UKT9]	-2.99	-3.59	-2.13	-2.26
FGCDQCGATFTQKGNLLRHIKL [46F_47G_49D_50Q_52G_53A_54T_55F_67L_, Q9UKT9]	-1.78	-2.27	-1.3	-2.71
FWCEICGAFFTQKGNLLRHIKL [46F_47W_49E_50I_52G_53A_54F_55F_67L_, Q9UKT9]	3.03	3.13	2.12	-0.452
